Measured values reported in PubChem BioAssay (NCI).
This is part of a sample that, as a whole, favours compounds with a hit. Of some 83,000 tested, about 20% had one in any assay.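 Testing used 96-well plates and a 48-hour single-concentration exposure. Example: -40 means 40% of the starting cells died.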 The source made the active and inactive calls. Rule for the calls: active = growth percent below 10; inactive = the rest.

What was measured:
Assay in all cases: NCI-60 one-dose screen, 48 h (100 = growth as untreated, 0 = no growth, -100 = all killed)
[1] = test system: RPMI-8226 leukemia; details: 10 µM unless noted
[2] = test system: OVCAR-8 ovarian; details: 10 µM unless noted
[3] = test system: OVCAR-5 ovarian; details: 10 µM unless noted
[4] = test system: OVCAR-4 ovarian; details: 10 µM unless noted
[5] = test system: SK-OV-3 ovarian; details: 10 µM unless noted
[6] = test system: IGROV1 ovarian; details: 10 µM unless noted
[7] = test system: OVCAR-3 ovarian; details: 10 µM unless noted
[8] = test system: HS 578T breast; details: 10 µM unless noted
[9] = test system: NCI/ADR-RES ovarian; details: 10 µM unless noted
[10] = test system: T-47D breast; details: 10 µM unless noted
[11] = test system: MDA-MB-435 melanoma; details: 10 µM unless noted
[12] = test system: SW-620 colon; details: 10 µM unless noted
[13] = test system: MCF7 breast; details: 10 µM
[14] = test system: HCT-116 colon; details: 10 µM unless noted
[15] = test system: HCC-2998 colon; details: 10 µM unless noted
[16] = test system: KM12 colon; details: 10 µM unless noted
[17] = test system: BT-549 breast; details: 10 µM unless noted

Measured: growth

COc1c(B(O)O)cccc1-c1nc2ccc3[nH]ncc3c2c2c1C1CCC2C1 (stereo unspecified)
inactive: [1] 39.7% | [2] 59.9% | [3] 113% | [4] 115% | [5] 39.8% | [6] 76.1% | [7] 59% | [8] 40.8% | [9] 78.8% | [10] 101% | [11] 65.8% | [12] 34.3% | [13] 61.8% | [14] 20.5% | [15] 110% | [16] 25.3%

CN(C)CCNc1cc(-c2ccccc2)nc2ccccc12
inactive: [5] 36.4% | [8] 11.1%
active: [1] -8.18% | [2] -34.4% | [3] -39.7% | [4] -25% | [6] -64% | [7] -92.5% | [9] -1.85% | [10] -5.18% | [17] -77.8% | [12] -79.8% | [13] -24.6% | [14] -71.4% | [15] -81.4% | [16] -23.8%

O=C(Nc1ccc(F)cc1F)c1cc(Cl)ccc1O
active: [1] 1.46% | [5] -11.2% | [7] 7.98% | [8] 9.26% | [9] 7.62% | [10] -12.4% | [11] 4.56% | [13] 3.22% | [14] 8.39% | [16] 5.33%
inactive: [2] 10.6% | [3] 15.3% | [4] 16.6% | [6] 19.3% | [12] 14.5% | [15] 23.1%

O=c1oc2ccc(Cl)cc2c(=O)n1-c1ccc(I)cc1F
active: [1] -25.3% | [2] 8.73% | [5] 7.52% | [7] 6.61% | [8] -0.395% | [9] 5.51% | [10] -6.79% | [11] -6.3% | [12] 7.19% | [13] 3.96% | [14] 2% | [16] -18.3%
inactive: [3] 23.1% | [4] 16.1% | [6] 14.9% | [15] 16.2%

COc1ccc(C(O)(CCC(C)C)C(CN2CCOCC2)c2ccc(Cl)cc2)cc1 (stereo unspecified)
inactive: [1] 46.8% | [2] 67.1% | [3] 103% | [4] 84.6% | [5] 97.7% | [6] 85.1% | [8] 103% | [9] 29.4% | [10] 87.5% | [17] 62.2% | [12] 28.5% | [14] 26.6% | [15] 64.6% | [16] 48%
active: [7] 6.49%

Cc1[nH]c2ccccc2c(=O)c1CC=C(Cl)Cl
active: [1] -20.7% | [2] -84% | [4] -18.6% | [10] -26.4% | [14] -65.6%
inactive: [3] 40.1% | [5] 86.5% | [6] 29.4% | [7] 40.9% | [8] 84.2% | [9] 52.4% | [17] 135% | [12] 10.5% | [15] 59.3% | [16] 18.2%

O=c1oc2ccc(-c3ccc(F)cc3F)cc2c(=O)n1-c1ccc(Cl)c(C(F)(F)F)c1
active: [1] 3.09% | [2] 8.57% | [5] -9.2% | [7] 7.34% | [9] 6.43% | [10] -11% | [11] 7.88% | [13] 7.27% | [14] 6.47% | [16] 3.84%
inactive: [3] 74.8% | [4] 21.6% | [6] 35.3% | [8] 14.6% | [12] 14.6% | [15] 25.6%

O=C(CCN1C(=O)c2ccccc2C1=O)Nc1ccc(Cl)cc1
active: [1] 8.45%
inactive: [2] 48.8% | [3] 104% | [4] 91.2% | [5] 97.9% | [6] 77.8% | [7] 78.3% | [8] 39.1% | [9] 74.1% | [10] 60.1% | [11] 68.9% | [12] 103% | [13] 72.4% | [14] 61.4% | [15] 75.2% | [16] 75%

O=C(COc1cc(O)c2c(=O)cc(-c3ccccc3)oc2c1)Nc1ccccc1C(F)(F)F
active: [4] -50.1% | [7] -2.06% | [14] 5.84%
inactive: [1] 54.8% | [2] 29% | [3] 62.9% | [5] 44.1% | [6] 40.3% | [8] 15.5% | [9] 51.2% | [10] 14.3% | [11] 78% | [12] 21.8% | [13] 49.8% | [15] 90% | [16] 68.5%

Nc1ccc(-n2c(=O)oc3ccc(Cl)cc3c2=O)c(Cl)c1
active: [1] -27.3% | [2] -1.7% | [5] 5.68% | [7] 5.11% | [8] -4.07% | [9] -1.91% | [10] -8.23% | [11] -5.78% | [12] 5.14% | [13] 4.1% | [14] -4.7% | [16] -33.7%
inactive: [3] 25.6% | [4] 18.2% | [6] 11.7% | [15] 10.2%

O=c1oc2ccc(Cl)cc2c(=O)n1-c1cc(C(F)(F)F)cc(C(F)(F)F)c1
inactive: [3] 25.2% | [4] 18.1% | [6] 16%
active: [1] -26% | [2] 7.66% | [5] -10.6% | [7] 7.95% | [8] -15.1% | [9] 5.39% | [10] -9.71% | [11] -4.47% | [12] 6.78% | [13] 2.18% | [14] -12.7% | [15] 5.83% | [16] -31.5%

Nc1n[nH]c2ccc([C@@H]3Nc4ccc5[nH]ncc5c4[C@H]4[C@H]5CCC(C5)[C@H]43)cc12
active: [7] -10.1% | [8] 5.8% | [9] 5.44% | [11] -7.49% | [14] 9.49%
inactive: [1] 17.4% | [2] 24.3% | [3] 34.9% | [4] 47.6% | [5] 50.6% | [6] 24.2% | [10] 73.6% | [12] 22.2% | [13] 18.7% | [15] 26.2% | [16] 11.5%

O=c1c2cc(F)ccc2sc2c(NCCCNCCO)nc3ccc(Cl)cc3c12
active: [12] -38.8% | [14] -18.5%
inactive: [1] 36% | [2] 63.7% | [3] 79.5% | [4] 61% | [5] 87.7% | [6] 32% | [7] 68% | [8] 56.8% | [9] 85.8% | [10] 57.5% | [11] 40.1% | [13] 31% | [15] 60.7% | [16] 44%

O=c1c2cc(F)cc(Cl)c2sc2c(Cl)nc3ccccc3c12
inactive: [1] 115% | [2] 102% | [3] 95.5% | [4] 98.7% | [5] 95% | [6] 74.8% | [7] 108% | [8] 88.4% | [9] 98.3% | [10] 91.8% | [11] 110% | [12] 97.7% | [13] 77.1% | [14] 104% | [15] 104% | [16] 101%

CN1CCN(c2nc(Nc3ccc(O)cc3)nc3ccccc23)CC1
inactive: [1] 32.7% | [2] 30.1% | [3] 82.5% | [4] 82.9% | [5] 57.2% | [6] 52.1% | [7] 59.5% | [8] 89.2% | [9] 51.1% | [10] 82.2% | [17] 70.8% | [12] 57.2% | [13] 44.9% | [14] 94.6% | [15] 46.1% | [16] 65.6%

Cc1c(-c2noc(-c3ccc([N+](=O)[O-])cc3)n2)no[n+]1[O-]
inactive: [1] 93.3% | [2] 107% | [3] 104% | [4] 102% | [5] 111% | [6] 89.4% | [7] 94.4% | [8] 104% | [9] 96.2% | [10] 104% | [17] 95.7% | [12] 97.5% | [13] 55.2% | [14] 87.5% | [15] 102% | [16] 92.2%

O=c1oc2ccc(I)cc2c(=O)n1-c1ccc(F)cc1F
active: [1] 1.49% | [5] -19.4% | [7] 2.05% | [9] 5.71% | [10] -13.5% | [11] 1.74% | [13] 5.86% | [14] 6.72% | [16] 3.81%
inactive: [2] 12.5% | [3] 40% | [4] 12.7% | [6] 20.2% | [8] 19.8% | [12] 19.7% | [15] 26%

O=c1oc2ccc(F)cc2c(=O)n1-c1ccc(F)cc1F
inactive: [2] 23.3% | [3] 64.8% | [4] 11.9% | [6] 30.1% | [8] 12.8% | [9] 18.9% | [11] 11.7% | [12] 31.7% | [13] 24.8% | [14] 24.4% | [15] 22.8% | [16] 12.6%
active: [1] 5.47% | [5] -4.73% | [7] 4.14% | [10] -11.9%
